# Results taken from the supplement of paper PMC8728848.
# Shown is part of a subset that was picked to be rich in the strongest signals.
# B1: SSL (Salmo salar) (protein)
# chain: TGAKGAEEGVVPAETRNQCPTGWFQFGSRCFMFVETARSWPLAERHCVSLGANLASVHSSADDQFLQAIAGCKTGAFSTTWIGGFDAVQDRLWFWSDGSEFDYQNWAKGEPNNSGGREPCIVINWGDEYRWNDIKCGNSFPSVCSKRICEIQKN
# What was measured:
# Assay in all cases: glycan array binding signal (z-score within array); higher = stronger binding
# Conditions in all cases: glycan notation: IUPAC condensed, linker removed
# [1] = target: Fuc(a1-2)Gal(b1-3)GalNAc(a1-3)[Fuc(a1-2)]Gal(b1-4)Glc
# In short: (§1)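 Glycan array binding is given as a within-array Z-score, which can be read as non-binding when negative. The arrays, 3228 of them, came from the Consortium for Functional Glycomics database and were retained only where the protein sequence was available. Z-scores were averaged across arrays of the same protein sequence at different concentrations or buffers and across linkers.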
# [2] = target: Fuc(a1-2)Gal(b1-3)GlcNAc(b1-3)Gal(b1-4)Glc
# In short: as §1
# Fuc(a1-2)Gal(b1-4)Glc6S = target: Fuc(a1-2)Gal(b1-4)Glc6S
# In short: as §1
# [3] = target: Fuc(a1-2)[Gal(a1-3)]Gal(b1-4)[Fuc(a1-3)]GlcNAc
# In short: as §1
# [4] = target: Fuc(a1-2)[GalNAc(a1-3)]Gal
# In short: as §1
# [5] = target: Fuc(a1-2)[GalNAc(a1-3)]Gal(b1-4)GlcNAc(b1-3)Gal(b1-4)GlcNAc(b1-3)Gal(b1-4)GlcNAc
# In short: as §1
# [6] = target: Fuc(a1-3)[Gal(b1-4)]GlcNAc(b1-3)GalNAc
# In short: as §1
# [7] = target: Fuc(a1-3)[Gal3S(b1-4)]GlcNAc
# In short: as §1
# [8] = target: Gal(b1-3)GalNAc(a1-3)[Fuc(a1-2)]Gal(b1-4)Glc
# In short: as §1
# [9] = target: Gal(b1-3)GlcNAc(b1-6)Gal(b1-4)GlcNAc
# In short: as §1
# Gal(b1-4)GlcNAc = target: Gal(b1-4)GlcNAc
# In short: as §1
# [10] = target: Gal(b1-4)GlcNAc(b1-2)Man(a1-3)[Gal(b1-4)GlcNAc(b1-2)Man(a1-6)]Man(b1-4)GlcNAc(b1-4)GlcNAc
# In short: as §1
# [11] = target: Gal(b1-4)GlcNAc(b1-3)Gal(b1-3)GlcNAc
# In short: as §1
# [12] = target: Gal(b1-4)GlcNAc(b1-3)Gal(b1-4)[Fuc(a1-3)]GlcNAc(b1-3)Gal(b1-4)[Fuc(a1-3)]GlcNAc
# In short: as §1
# Gal6S(b1-4)GlcNAc6S = target: Gal6S(b1-4)GlcNAc6S
# In short: as §1
# GalNAc(b1-3)Gal = target: GalNAc(b1-3)Gal
# In short: as §1
# Glc(a1-4)Glc = target: Glc(a1-4)Glc
# In short: as §1
# GlcA(b1-3)GlcNAc = target: GlcA(b1-3)GlcNAc
# In short: as §1
# [13] = target: GlcNAc(b1-2)Man(a1-3)[GlcNAc(b1-2)Man(a1-6)]Man(b1-4)GlcNAc(b1-4)GlcNAc
# In short: as §1
# [14] = target: GlcNAc(b1-2)[GlcNAc(b1-4)]Man(a1-3)[GlcNAc(b1-2)Man(a1-6)]Man(b1-4)GlcNAc(b1-4)GlcNAc
# In short: as §1
# [15] = target: GlcNAc(b1-3)[GlcNAc(b1-4)][GlcNAc(b1-6)]GlcNAc
# In short: as §1
# [16] = target: GlcNAc(b1-3)[GlcNAc(b1-6)]Gal(b1-4)GlcNAc
# In short: as §1
# [17] = target: GlcNAc(b1-4)[GlcNAc(b1-6)]GalNAc
# In short: as §1
# [18] = target: Neu5Ac(a2-3)Gal(b1-3)GalNAc6S
# In short: as §1
# [19] = target: Neu5Ac(a2-3)Gal(b1-3)GlcNAc6S
# In short: as §1
# [20] = target: Neu5Ac(a2-3)Gal(b1-3)[Fuc(a1-4)]GlcNAc(b1-3)Gal(b1-3)[Fuc(a1-4)]GlcNAc
# In short: as §1
# [21] = target: Neu5Ac(a2-3)Gal(b1-3)[Neu5Ac(a2-6)]GalNAc
# In short: as §1
# [22] = target: Neu5Ac(a2-3)Gal(b1-4)GlcNAc(b1-3)Gal(b1-4)[Fuc(a1-3)]GlcNAc
# In short: as §1
# Neu5Ac(a2-6)Gal(b1-4)Glc = target: Neu5Ac(a2-6)Gal(b1-4)Glc
# In short: as §1
# [23] = target: Neu5Ac(a2-6)GlcNAc(b1-4)GlcNAc
# In short: as §1
binder,measurement,setting,value
B1,glycan array binding signal (z-score),[1],-0.152
same,glycan array binding signal (z-score),[2],-0.096
same,glycan array binding signal (z-score),Fuc(a1-2)Gal(b1-4)Glc6S,-0.137
same,glycan array binding signal (z-score),[3],-0.154
same,glycan array binding signal (z-score),[4],-0.165
same,glycan array binding signal (z-score),[5],-0.178
same,glycan array binding signal (z-score),[6],-0.124
same,glycan array binding signal (z-score),[7],-0.17
same,glycan array binding signal (z-score),[8],-0.165
same,glycan array binding signal (z-score),[9],-0.163
same,glycan array binding signal (z-score),Gal(b1-4)GlcNAc,-0.154
same,glycan array binding signal (z-score),[10],-0.167
same,glycan array binding signal (z-score),[11],-0.174
same,glycan array binding signal (z-score),[12],-0.175
same,glycan array binding signal (z-score),Gal6S(b1-4)GlcNAc6S,-0.162
same,glycan array binding signal (z-score),GalNAc(b1-3)Gal,-0.143
same,glycan array binding signal (z-score),Glc(a1-4)Glc,2.63
same,glycan array binding signal (z-score),GlcA(b1-3)GlcNAc,4.35
same,glycan array binding signal (z-score),[13],3.12
same,glycan array binding signal (z-score),[14],6.65
same,glycan array binding signal (z-score),[15],11.7
same,glycan array binding signal (z-score),[16],6.68
same,glycan array binding signal (z-score),[17],8.49
same,glycan array binding signal (z-score),[18],-0.18
same,glycan array binding signal (z-score),[19],-0.167
same,glycan array binding signal (z-score),[20],-0.086
same,glycan array binding signal (z-score),[21],-0.153
same,glycan array binding signal (z-score),[22],-0.179
same,glycan array binding signal (z-score),Neu5Ac(a2-6)Gal(b1-4)Glc,-0.158
same,glycan array binding signal (z-score),[23],0.202
